Among all 69,000 compounds or so, about 8,600 (12%) showed an effect of 50% or more. Shown is part of a subset that was picked to be rich in strong results.
Test system: Plasmodium berghei
Test: Screen against P. berghei liver stage (PbLuc), transformed with Luciferase, at 10uM
Assay type: functional, HepG2
Settings: tested at 10 uM

How did the INHIBITION turn out when `COCc1ccc(C(=O)N(CCC#N)Cc2ccccn2)cc1` was run?
Its INHIBITION is 44%.

How did the INHIBITION turn out when `COc1nc(C)c(C(=O)N2CCC(C(O)Cc3ccccc3)CC2)s1` (centres undefined) was run?
Its INHIBITION is 18.5%.

Which INHIBITION does the source give for `CC(C)Nc1cc(-c2c[nH]nc2C2CCN(C(=O)C3CCC3)C2)ccn1` (centres undefined) here?
Its INHIBITION is 88.45%.

How did the INHIBITION turn out when `COCc1cc(NCCc2ccccn2)n2nccc2n1` was run?
The INHIBITION was 26.6%.

For `Cn1ccc(C(=O)N2C[C@H]3CCC[C@@]3(COCc3cccnc3)C2)n1`, which INHIBITION is on record?
Its INHIBITION is 3.69%.

With `Cc1nc(-c2c(-c3ccccc3)ncn2CCCN2CCOCC2)c[nH]1` as the compound, how does the INHIBITION read?
Its INHIBITION is 27.6%.

With `CCc1ncnc(N2CCOCC2C(N)=O)c1F` (centres undefined) as the compound, how does the INHIBITION read?
The INHIBITION was -4.95%.

Which INHIBITION does the source give for `CCc1cccc(N2CCC(NC(=O)C3CCC3)CC2)c1` here?
Its INHIBITION is 64.7%.

`Cn1ccc(CN2CC(Cc3nccc4cc[nH]c34)C2)n1` was tested. Which INHIBITION did it give?
The INHIBITION was 41.5%.

With `O=C(c1cscn1)N1CCC(O)(Cn2ccc3ccncc32)CC1` as the compound, how does the INHIBITION read?
Its INHIBITION is 17.1%.

Which INHIBITION does the source give for `COCC1COCCC12CCN(C(=O)COc1ccccc1)CC2` (centres undefined) here?
The INHIBITION was -10.3%.

How did the INHIBITION turn out when `CC(C)(C(=O)N1CCCC(OCc2cccnc2)C1)n1cccc1` (centres undefined) was run?
The INHIBITION was 23.1%.

How did the INHIBITION turn out when `COCCc1noc(CN2CCCCC2Cn2cncn2)n1` (centres undefined) was run?
The INHIBITION was 10.675%.

For `CS(=O)(=O)NC[C@H]1OC[C@@H]2CCN(Cc3ccc(F)cc3)C[C@@H]21`, which INHIBITION is on record?
The INHIBITION was -16.2%.

Which INHIBITION does the source give for `c1ccc(-c2cc(CN3C[C@H]4CC[C@H]3C4)on2)cc1` here?
The INHIBITION was -0.27%.

How did the INHIBITION turn out when `CCc1nnc(CN(C)C[C@@H]2CCCN3CCCC[C@H]23)o1` was run?
The INHIBITION was 5.46%.

With `COc1ccc(CN(C)C2CCN(C(=O)C(C)C)CC2)c2cccnc12` as the compound, how does the INHIBITION read?
Its INHIBITION is 8.97%.

With `Cc1csc(N2CCCN(c3cc(C)nc(C)c3C#N)CC2)n1` as the compound, how does the INHIBITION read?
The INHIBITION was 91.9%.

With `Cc1cc(CNc2ccnn2C)ccc1-n1cncn1` as the compound, how does the INHIBITION read?
The INHIBITION was 62.8%.

Which INHIBITION does the source give for `Cc1cccc(CC2CCCN(C(=O)C3CCOCC3)C2)n1` (centres undefined) here?
The INHIBITION was 30.4%.

Which INHIBITION does the source give for `O=C(c1ccc(Br)cc1F)N1CCc2ccncc21` here?
Its INHIBITION is -4.91%.

How did the INHIBITION turn out when `CCN(CC)[C@@H]1CN(C(=O)c2ccnnc2)[C@@H]2CCCO[C@H]12` was run?
Its INHIBITION is -62.8%.

`CN(CCc1cccs1)C1CCCN(Cc2noc(C3CC3)n2)C1` (centres undefined) was tested. Which INHIBITION did it give?
The INHIBITION was 51.8%.

For `CCn1cnnc1CNC(=O)c1cc(F)ccc1OC`, which INHIBITION is on record?
The INHIBITION was 29.7%.

How did the INHIBITION turn out when `Cn1cc(CN2C[C@H](N3CCOCC3)[C@@H]3OCCC[C@@H]32)cn1` was run?
The INHIBITION was 54.1%.

`COCCN(C)Cc1cc(Cl)ccc1OCC(O)CN1CCCCCC1` (centres undefined) was tested. Which INHIBITION did it give?
Its INHIBITION is 25.4%.

How did the INHIBITION turn out when `Cc1cnn(CC2CCCN2C(=O)CCc2c(C)nc(C)[nH]c2=O)c1` (centres undefined) was run?
The INHIBITION was -37.7%.

For `c1cc(CN2CCO[C@H]3[C@H](OCC4CCOCC4)CC[C@@H]32)co1`, which INHIBITION is on record?
The INHIBITION was -34.9%.

For `COCCNc1ccc(CC2CCCNC2)cn1` (centres undefined), which INHIBITION is on record?
Its INHIBITION is 44.3%.

From ChEMBL document CHEMBL4513216, “Probing the Open Global Health Chemical Diversity Library for Multistage-Active Starting Points for Next-Generation Antimalarials” (ACS Infect Dis, 2020)
